We go through seven compounds from ChEMBL document CHEMBL1961873, “Compounds: GSK PKIS; Assays: Nanosyn kinase panel” (2012).

The target in assay [1] is Tyrosine-protein kinase CSK (Homo sapiens) (UniProt P41240). Particulars: at 1 µM.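 Further: each value is an averaged inhibition reading.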
Assay [2] deals with T1, Discoidin domain-containing receptor 2 (Homo sapiens) (UniProt Q16832).
T1 sequence (whole entry): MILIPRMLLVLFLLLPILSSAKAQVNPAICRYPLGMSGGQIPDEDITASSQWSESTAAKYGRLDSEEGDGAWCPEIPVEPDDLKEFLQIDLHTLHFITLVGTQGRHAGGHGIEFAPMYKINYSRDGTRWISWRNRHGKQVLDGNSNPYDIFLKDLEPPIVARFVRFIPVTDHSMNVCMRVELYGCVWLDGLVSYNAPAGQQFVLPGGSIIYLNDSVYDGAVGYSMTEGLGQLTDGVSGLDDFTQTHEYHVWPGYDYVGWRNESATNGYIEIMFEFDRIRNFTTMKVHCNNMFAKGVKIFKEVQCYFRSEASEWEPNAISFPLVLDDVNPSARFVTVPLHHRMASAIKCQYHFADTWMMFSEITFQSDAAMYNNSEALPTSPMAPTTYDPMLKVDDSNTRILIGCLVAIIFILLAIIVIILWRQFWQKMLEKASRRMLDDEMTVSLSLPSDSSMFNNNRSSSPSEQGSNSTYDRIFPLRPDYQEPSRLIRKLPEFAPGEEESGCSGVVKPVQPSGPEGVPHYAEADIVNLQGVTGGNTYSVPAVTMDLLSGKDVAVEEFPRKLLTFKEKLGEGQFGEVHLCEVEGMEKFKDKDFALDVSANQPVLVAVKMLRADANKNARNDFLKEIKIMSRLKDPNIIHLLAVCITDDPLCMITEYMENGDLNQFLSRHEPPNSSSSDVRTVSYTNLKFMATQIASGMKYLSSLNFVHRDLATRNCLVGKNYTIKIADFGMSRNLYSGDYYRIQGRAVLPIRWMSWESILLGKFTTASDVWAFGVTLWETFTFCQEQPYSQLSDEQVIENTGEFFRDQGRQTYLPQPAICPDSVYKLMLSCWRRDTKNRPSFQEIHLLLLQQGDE
Particulars: at 0.1 µM.

In assay [3] the target is T1, Discoidin domain-containing receptor 2 (Homo sapiens). The note with it: at 1 µM.
The target of assay [4] is Epidermal growth factor receptor (Homo sapiens) (UniProt P00533). Particulars: at 0.1 µM.
Assay [5] shares this target. Particulars: at 1 µM.
Assay [6] concerns Epidermal growth factor receptor (Homo sapiens), P00533 [L858R]. Particulars: at 0.1 µM.
The test system is the same in assay [7]. Particulars: at 1 µM.
In assay [8] the test system is Epidermal growth factor receptor (Homo sapiens), P00533 [L861Q]. Particulars: at 0.1 µM.
Assay [9] shares this test system. The note with it: at 1 µM.
The subject of assay [10] is Epidermal growth factor receptor (Homo sapiens), P00533 [T790M]. The note with it: at 0.1 µM.
The test system is the same in assay [11]. The note with it: at 1 µM.
The test system of assay [12] is Epidermal growth factor receptor (Homo sapiens), P00533 [L858R,T790M]. Particulars: at 0.1 µM.
Assay [13] has the same test system. The note with it: at 1 µM.
The target in assay [14] is Ephrin type-A receptor 2 (Homo sapiens) (UniProt P29317). The note with it: at 0.1 µM.
For assay [15] the target is unchanged. The note with it: at 1 µM.
Assay [16] has as its target T2, Ephrin type-A receptor 3 (Homo sapiens) (UniProt P29320).
T2 sequence (whole entry): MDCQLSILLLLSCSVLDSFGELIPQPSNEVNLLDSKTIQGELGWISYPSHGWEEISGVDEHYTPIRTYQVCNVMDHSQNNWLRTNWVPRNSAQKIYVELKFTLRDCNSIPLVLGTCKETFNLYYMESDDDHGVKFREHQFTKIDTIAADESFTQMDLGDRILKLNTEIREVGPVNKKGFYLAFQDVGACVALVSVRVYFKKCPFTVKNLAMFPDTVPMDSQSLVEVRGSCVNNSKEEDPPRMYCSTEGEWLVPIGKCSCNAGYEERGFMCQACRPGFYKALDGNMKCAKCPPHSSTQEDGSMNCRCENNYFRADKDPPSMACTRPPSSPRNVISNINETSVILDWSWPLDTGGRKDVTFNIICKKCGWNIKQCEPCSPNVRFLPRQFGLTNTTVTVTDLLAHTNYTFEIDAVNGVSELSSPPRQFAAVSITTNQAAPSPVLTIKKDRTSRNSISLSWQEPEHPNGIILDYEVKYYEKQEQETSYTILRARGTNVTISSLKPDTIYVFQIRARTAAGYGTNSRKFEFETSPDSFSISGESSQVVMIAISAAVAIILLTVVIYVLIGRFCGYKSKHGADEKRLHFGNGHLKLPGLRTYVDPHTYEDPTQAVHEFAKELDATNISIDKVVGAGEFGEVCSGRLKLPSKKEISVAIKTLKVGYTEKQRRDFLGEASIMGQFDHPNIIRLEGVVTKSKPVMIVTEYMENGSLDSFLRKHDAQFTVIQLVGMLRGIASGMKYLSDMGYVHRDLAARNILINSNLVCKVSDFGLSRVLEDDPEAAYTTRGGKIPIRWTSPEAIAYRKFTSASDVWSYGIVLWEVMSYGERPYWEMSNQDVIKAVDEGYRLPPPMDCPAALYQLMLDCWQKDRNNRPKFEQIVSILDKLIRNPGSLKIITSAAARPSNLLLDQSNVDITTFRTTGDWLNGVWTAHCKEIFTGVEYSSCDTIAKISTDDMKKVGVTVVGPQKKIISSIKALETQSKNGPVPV
Particulars: at 0.1 µM.

Assay [17] concerns the target T2, Ephrin type-A receptor 3 (Homo sapiens). The note with it: at 1 µM.
In assay [18] the target is Ephrin type-A receptor 4 (Homo sapiens) (UniProt P54764). Particulars: at 0.1 µM.
The target is the same in assay [19]. Particulars: at 1 µM.
The target of assay [20] is T3, Ephrin type-B receptor 2 (Homo sapiens) (UniProt P29323).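 Further: reported as mean inhibition of EPHB2, from the GSK PKIS dataset.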
T3 sequence (whole entry): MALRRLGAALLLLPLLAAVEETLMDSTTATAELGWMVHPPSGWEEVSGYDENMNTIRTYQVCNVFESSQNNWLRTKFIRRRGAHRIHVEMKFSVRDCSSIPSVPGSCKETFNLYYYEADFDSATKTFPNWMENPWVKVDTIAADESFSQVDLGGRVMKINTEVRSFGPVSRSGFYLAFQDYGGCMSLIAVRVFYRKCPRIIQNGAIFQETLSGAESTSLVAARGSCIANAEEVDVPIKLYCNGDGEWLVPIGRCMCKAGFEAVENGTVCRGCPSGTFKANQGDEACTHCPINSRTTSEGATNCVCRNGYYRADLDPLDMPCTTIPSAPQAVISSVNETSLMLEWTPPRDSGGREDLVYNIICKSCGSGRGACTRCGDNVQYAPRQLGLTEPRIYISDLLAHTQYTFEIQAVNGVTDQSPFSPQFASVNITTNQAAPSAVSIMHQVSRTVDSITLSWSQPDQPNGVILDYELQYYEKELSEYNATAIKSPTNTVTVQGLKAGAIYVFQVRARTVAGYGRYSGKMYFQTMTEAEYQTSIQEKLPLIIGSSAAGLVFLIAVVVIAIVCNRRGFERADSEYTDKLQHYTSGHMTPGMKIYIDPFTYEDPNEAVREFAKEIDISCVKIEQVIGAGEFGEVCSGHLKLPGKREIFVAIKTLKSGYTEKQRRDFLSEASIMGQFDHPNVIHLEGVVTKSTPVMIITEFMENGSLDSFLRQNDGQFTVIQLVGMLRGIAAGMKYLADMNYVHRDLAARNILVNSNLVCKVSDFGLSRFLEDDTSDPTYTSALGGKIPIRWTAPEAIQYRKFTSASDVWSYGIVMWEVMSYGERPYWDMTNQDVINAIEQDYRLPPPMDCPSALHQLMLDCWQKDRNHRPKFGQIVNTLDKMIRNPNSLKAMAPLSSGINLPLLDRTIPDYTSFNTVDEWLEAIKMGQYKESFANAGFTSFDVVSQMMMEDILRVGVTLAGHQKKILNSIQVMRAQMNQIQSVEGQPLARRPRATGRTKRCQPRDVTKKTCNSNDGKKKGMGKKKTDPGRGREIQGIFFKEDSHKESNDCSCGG
Particulars: at 0.1 µM.

By inhibition is commonly meant the relative decrease from the control value, in per cent.

Each structure is given as a SMILES string.

Epidermal growth factor receptor (Homo sapiens), P00533 [L858R,T790M], sequence (P00533 whole entry T790M/L858R, looked up): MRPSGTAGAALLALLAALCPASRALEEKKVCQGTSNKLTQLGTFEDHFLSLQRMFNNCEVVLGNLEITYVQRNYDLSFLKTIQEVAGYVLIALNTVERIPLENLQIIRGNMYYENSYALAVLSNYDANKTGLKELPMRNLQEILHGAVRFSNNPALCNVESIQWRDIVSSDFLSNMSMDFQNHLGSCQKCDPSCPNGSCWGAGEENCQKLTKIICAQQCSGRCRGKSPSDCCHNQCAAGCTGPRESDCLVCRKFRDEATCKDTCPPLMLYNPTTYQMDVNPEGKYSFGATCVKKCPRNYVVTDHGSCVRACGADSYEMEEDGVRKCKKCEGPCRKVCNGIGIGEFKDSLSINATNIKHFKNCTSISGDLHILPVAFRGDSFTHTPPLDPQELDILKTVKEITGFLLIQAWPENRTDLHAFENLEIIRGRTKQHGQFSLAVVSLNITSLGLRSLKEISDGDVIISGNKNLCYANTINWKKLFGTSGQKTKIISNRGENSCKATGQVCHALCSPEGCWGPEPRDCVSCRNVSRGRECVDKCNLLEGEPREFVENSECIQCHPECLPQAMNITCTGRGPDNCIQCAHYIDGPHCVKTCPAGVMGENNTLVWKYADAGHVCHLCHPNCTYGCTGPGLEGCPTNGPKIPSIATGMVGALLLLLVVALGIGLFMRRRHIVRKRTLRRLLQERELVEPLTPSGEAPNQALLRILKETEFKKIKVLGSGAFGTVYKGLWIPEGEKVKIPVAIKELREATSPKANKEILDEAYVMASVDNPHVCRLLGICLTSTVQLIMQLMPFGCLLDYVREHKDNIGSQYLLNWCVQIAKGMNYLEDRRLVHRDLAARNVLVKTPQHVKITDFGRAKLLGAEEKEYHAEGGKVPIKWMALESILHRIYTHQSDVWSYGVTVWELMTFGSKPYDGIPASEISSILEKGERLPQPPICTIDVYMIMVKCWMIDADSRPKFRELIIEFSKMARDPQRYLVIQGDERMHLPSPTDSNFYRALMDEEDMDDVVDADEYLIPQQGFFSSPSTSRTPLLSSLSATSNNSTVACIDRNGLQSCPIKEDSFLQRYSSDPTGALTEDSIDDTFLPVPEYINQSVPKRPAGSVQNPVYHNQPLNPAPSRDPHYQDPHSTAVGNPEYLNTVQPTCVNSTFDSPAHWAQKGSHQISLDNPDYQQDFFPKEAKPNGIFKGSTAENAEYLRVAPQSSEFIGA
Ephrin type-A receptor 4 (Homo sapiens), sequence (P54764 whole entry): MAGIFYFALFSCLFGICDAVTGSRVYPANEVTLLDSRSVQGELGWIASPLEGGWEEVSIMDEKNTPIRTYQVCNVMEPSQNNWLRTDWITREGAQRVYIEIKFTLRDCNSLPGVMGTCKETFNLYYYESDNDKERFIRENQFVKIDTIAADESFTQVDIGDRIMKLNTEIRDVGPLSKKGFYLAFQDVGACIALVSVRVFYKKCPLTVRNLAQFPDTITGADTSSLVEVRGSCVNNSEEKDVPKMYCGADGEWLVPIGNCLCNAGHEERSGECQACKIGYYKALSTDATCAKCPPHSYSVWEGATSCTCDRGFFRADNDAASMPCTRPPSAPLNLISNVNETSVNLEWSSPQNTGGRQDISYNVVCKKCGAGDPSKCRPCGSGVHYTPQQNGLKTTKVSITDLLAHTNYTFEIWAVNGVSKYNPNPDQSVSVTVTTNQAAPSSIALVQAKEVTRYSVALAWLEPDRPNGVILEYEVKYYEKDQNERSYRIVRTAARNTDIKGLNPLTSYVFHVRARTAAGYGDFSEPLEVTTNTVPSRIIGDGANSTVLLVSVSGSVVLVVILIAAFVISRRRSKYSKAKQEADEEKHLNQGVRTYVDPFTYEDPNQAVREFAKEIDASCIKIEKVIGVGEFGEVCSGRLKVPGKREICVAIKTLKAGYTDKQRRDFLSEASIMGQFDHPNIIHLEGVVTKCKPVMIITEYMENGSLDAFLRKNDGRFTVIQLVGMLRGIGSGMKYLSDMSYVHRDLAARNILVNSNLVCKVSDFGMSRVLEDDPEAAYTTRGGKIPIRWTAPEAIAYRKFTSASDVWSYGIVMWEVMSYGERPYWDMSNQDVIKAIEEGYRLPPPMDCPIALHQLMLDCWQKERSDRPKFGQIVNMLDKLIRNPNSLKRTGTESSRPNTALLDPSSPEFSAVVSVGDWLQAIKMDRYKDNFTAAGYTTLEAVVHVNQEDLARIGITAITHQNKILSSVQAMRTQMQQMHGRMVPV
Ephrin type-A receptor 2 (Homo sapiens), sequence (P29317 whole entry): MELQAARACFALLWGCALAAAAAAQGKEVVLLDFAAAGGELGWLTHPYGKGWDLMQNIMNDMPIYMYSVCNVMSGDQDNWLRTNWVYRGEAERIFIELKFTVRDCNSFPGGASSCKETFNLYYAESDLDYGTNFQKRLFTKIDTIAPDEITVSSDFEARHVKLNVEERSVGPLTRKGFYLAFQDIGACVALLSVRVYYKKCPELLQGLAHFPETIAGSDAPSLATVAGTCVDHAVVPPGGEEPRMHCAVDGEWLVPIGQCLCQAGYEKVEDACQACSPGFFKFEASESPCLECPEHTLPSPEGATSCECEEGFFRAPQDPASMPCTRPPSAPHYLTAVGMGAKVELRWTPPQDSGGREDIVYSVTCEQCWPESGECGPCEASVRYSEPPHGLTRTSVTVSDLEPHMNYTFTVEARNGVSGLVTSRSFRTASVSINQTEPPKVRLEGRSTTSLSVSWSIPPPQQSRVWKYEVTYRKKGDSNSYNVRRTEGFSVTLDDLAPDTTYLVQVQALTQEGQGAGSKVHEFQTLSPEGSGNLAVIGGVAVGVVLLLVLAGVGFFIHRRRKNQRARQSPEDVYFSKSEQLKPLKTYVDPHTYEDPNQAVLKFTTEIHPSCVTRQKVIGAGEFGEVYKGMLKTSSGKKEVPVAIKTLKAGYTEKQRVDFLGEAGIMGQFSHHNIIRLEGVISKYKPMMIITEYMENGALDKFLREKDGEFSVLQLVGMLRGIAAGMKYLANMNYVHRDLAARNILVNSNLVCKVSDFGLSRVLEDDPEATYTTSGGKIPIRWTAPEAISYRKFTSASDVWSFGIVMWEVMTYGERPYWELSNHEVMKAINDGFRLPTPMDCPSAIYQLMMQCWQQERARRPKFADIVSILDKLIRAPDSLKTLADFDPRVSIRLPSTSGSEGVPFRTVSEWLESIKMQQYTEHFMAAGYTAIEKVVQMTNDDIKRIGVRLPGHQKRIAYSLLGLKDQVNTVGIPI
Epidermal growth factor receptor (Homo sapiens), sequence (P00533 whole entry): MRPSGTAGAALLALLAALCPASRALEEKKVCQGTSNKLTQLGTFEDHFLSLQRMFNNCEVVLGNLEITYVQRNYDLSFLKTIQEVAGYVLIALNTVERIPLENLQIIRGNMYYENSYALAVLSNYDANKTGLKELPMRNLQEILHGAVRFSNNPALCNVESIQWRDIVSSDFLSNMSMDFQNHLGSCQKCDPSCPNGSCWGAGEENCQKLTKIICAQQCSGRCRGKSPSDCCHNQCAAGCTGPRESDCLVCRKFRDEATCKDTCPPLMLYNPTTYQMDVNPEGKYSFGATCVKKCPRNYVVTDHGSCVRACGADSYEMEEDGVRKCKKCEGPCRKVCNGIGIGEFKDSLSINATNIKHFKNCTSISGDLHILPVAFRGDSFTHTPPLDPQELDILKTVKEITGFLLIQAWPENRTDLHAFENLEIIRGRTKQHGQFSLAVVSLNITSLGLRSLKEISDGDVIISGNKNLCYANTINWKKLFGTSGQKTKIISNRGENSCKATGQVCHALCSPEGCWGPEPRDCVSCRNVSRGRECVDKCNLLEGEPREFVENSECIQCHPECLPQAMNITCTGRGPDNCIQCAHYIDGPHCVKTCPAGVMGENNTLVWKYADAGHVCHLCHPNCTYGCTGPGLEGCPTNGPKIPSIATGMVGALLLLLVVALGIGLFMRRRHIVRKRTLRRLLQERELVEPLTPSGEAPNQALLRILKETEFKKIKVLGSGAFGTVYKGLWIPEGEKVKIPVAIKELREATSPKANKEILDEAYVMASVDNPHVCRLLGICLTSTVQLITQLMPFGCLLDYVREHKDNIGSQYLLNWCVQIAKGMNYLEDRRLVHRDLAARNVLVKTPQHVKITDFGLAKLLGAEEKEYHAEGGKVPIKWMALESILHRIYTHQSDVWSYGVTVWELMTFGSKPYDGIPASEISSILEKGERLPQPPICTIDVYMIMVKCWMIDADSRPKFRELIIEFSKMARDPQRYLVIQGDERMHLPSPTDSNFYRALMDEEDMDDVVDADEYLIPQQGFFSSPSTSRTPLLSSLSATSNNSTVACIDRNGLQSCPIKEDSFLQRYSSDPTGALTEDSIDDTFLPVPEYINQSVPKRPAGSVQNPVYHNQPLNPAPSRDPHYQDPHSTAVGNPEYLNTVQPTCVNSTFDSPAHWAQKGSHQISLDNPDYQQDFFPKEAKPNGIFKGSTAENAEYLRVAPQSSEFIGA
Tyrosine-protein kinase CSK (Homo sapiens), sequence (P41240 2-450 limits assumed): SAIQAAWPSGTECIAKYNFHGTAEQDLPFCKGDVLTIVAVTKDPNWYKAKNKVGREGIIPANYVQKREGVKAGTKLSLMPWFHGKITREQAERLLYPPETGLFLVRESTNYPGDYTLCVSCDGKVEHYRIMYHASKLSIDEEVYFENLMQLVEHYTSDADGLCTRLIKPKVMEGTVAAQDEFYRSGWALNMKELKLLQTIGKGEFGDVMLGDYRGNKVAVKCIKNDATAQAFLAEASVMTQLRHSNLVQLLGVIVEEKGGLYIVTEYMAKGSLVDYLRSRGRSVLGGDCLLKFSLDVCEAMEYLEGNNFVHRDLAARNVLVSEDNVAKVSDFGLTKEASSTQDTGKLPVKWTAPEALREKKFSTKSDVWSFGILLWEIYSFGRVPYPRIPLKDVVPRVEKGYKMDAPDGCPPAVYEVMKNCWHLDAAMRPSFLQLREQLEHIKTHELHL

On to `NS(=O)(=O)c1ccc(N/N=C2\C(=O)Nc3ccc(C(=O)NCc4ccncc4)cc32)cc1`, for which the inhibition in assay [1] is 7.78%; in assay [2], -0.45%; in assay [3], 3.57%; in [4], -0.63%; in assay [5], 5.5%; in assay [6], 6.1%. Also, the inhibition was found to be 4.21% in assay [7]; 4.5% in assay [8]; 4.52% in assay [9]; 2.35% in [10]; 5.2% in assay [11]; 0.1% in assay [12]. For the same compound, the inhibition in assay [13] is 2.72%; in assay [14] it was 1.72%; in [15], 1.75%; in assay [16], 4.4%; in assay [17], 3.58%; in assay [18], 8.7%. The inhibition in assay [19] is 15%; in assay [20], 4.03%.

Turning to `Cc1c2ccc(N(C)c3ccnc(Nc4cccc(S(N)(=O)=O)c4)n3)cc2nn1C`, the inhibition was 19% in assay [1]; 11.4% in [2]; 65% in [3]; -3.87% in assay [4]; 0.64% in assay [5]; 3.16% in [6]. The inhibition worked out at 11.9% in assay [7]; 5.08% in [8]; 3.69% in [9]; 3.44% in assay [10]; 3.28% in assay [11]; 2.62% in [12]. The inhibition is 13.1% in assay [13]; -1.48% in [14]; 2.19% in [15]; 0.79% in [16]; 2.97% in assay [17]; 8.51% in assay [18]. In addition, the inhibition worked out at 14.2% in [19] and 5.88% in assay [20].

For the compound `NS(=O)(=O)c1cccc(N/C=C2\C(=O)Nc3ccccc32)c1`, the inhibition is -0.23% in assay [1]; 4.35% in assay [2]; 6% in assay [3]; 5.8% in assay [4]; 9.72% in [5]; 2.03% in assay [6]. Also, the inhibition in assay [7] is 3.12%; in assay [8] it was 2.12%; in assay [9], 2.32%; in [10], 2.62%; in [11], 1.35%; in assay [12], 2.94%. The inhibition in assay [13] amounted to 5.43%; in [14], 0.86%; in assay [15], 1.68%; in [16] it was 3.01%; in assay [17] it was 3.78%; in assay [18], 7.61%. Also, the inhibition amounted to 3.9% in assay [19] and 9.06% in assay [20].

As for `COc1cccc(-n2ncc3c(N/N=C/c4ccc(C(=O)NCCN(C)C)cc4)ncnc32)c1`, the inhibition came to 22% in [1]; 7.86% in assay [2]; 41% in [3]; 16.7% in [4]; 56.4% in assay [5]; 63.6% in [6]. Moreover, the inhibition in [7] was found to be 90.6%; in [8] it was 23%; in assay [9], 68.7%; in assay [10] it was 0.59%; in assay [11], 4.06%; in assay [12], 4.3%. Moreover, the inhibition was determined as 25.9% in assay [13]; 1.33% in assay [14]; 5.44% in [15]; 3.11% in [16]; 6.35% in [17]; 2.76% in assay [18]. Further, the figures for the inhibition in [19] and in assay [20] were 15.9% and 14.1%, respectively.

Take `CS(=O)(=O)CCNCc1ccoc1-c1ccc2ncnc(Nc3ccc(OCc4ccccc4)cc3)c2c1`: the inhibition came to 4.64% in assay [1]; 5.97% in assay [2]; 7.08% in assay [3]; 66.8% in assay [4]; 86.2% in [5]; 14.5% in [6]. The inhibition in assay [7] is 51.2%; in assay [8] it was 25.4%; in assay [9] it was 42.1%; in assay [10], 0.03%; in assay [11] it was 4.58%; in assay [12], -0.19%. The inhibition was -0.52% in assay [13]; -2.48% in [14]; -2.19% in assay [15]; 0.44% in [16]; 2.32% in assay [17]; 4.33% in assay [18]. In addition, the inhibition in assay [19] was determined as 6.25%; in [20], 4.8%.

For `O=C(O[C@H]1CN[C@H](C#Cc2cc3ncnc(Nc4ccc5c(ccn5Cc5cc(F)ccc5F)c4)c3s2)C1)N1CCOCC1`, the inhibition is 2.68% in assay [1]; 2.04% in [2]; 2.8% in [3]; 65.5% in assay [4]; 76.4% in [5]; 11.2% in assay [6]. In addition, the inhibition in [7] was 53.6%; in [8], 22.6%; in assay [9], 39%; in assay [10], 20%; in [11], 50.3%; in assay [12], 4.66%. Moreover, the inhibition in [13] was found to be 9.08%; in assay [14] it was 0.75%; in assay [15], 0.06%; in assay [16], 4.84%; in assay [17] it was 4.4%; in assay [18] it was 6.87%. The inhibition was 3.19% in assay [19] and 5.25% in [20].

Regarding `COc1ccc(-c2nn3ncccc3c2-c2ccnc(Nc3ccc(F)c(F)c3)n2)cc1`, the inhibition was 8.37% in [1]; 4.41% in [2]; 34.7% in assay [3]; 1.6% in assay [4]; 9.46% in assay [5]; 3.72% in assay [6]. Besides, the inhibition in assay [7] amounted to 21.4%; in assay [8], 3.55%; in [9] it was 10.2%; in assay [10], 3.23%; in assay [11] it was 6.23%; in assay [12], 3.78%. The inhibition in [13] was 8.64%; in [14] it was 2.87%; in assay [15], -0.08%; in [16], 3.49%; in [17], 6.3%; in [18], 8.99%. Besides, the inhibition in assay [19] worked out at 16.4%; in [20], 7.75%.
